Compound activity: PubChem BioAssay, National Center for Advancing Translational Sciences (NCATS)
A selection: hits, their analogues and other compounds. The true share with any hit is near 9.2%.
HTT cytoprotect: protects HTT-Q103 PC12 cells, measured by ATP | AID 1471 | PC12 HTT-Q103 induced, cytoprotection, ATP luminescence, 40 h | Potency, µM (top dose mostly 56.4 µM), inactives show cytoprotection (ATP increase), most hits filed as activators | 230,000 tested, 0.14% active; active = well fitted curve in the direction sought with a large enough effect; inconclusive = small, poorly fitted or top-dose-only effect, or another doubt; inactive = no such curve, though single readings can be large; an effect the other way counts as inactive or inconclusive; also: % of control where 0% means no effect; nearly all actives have a fitted effect of over 45% in size
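Readout: ATPlite luminescence (ATP level). Model: stable PC12, inducible Htt exon1 Q103-GFP. Inducer: tebufenozide, 100 nM final. Compounds: dose series. No G418 in medium.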
ALDH1A1 inh: ALDH1A1 (human) enzyme inhibition; 220,000 tested, 7.3% active; P00352; AID 1030; Potency, µM (series often up to 75.3 µM), inactives show at the top dose activity, negative = inhibition, actives largely listed as inhibitors; Purified ALDH1A1, NADH fluorescence, propionaldehyde substrate;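 also: plate controls were no enzyme wells and a reference inhibitor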
Target sequence (P00352 whole entry, looked up): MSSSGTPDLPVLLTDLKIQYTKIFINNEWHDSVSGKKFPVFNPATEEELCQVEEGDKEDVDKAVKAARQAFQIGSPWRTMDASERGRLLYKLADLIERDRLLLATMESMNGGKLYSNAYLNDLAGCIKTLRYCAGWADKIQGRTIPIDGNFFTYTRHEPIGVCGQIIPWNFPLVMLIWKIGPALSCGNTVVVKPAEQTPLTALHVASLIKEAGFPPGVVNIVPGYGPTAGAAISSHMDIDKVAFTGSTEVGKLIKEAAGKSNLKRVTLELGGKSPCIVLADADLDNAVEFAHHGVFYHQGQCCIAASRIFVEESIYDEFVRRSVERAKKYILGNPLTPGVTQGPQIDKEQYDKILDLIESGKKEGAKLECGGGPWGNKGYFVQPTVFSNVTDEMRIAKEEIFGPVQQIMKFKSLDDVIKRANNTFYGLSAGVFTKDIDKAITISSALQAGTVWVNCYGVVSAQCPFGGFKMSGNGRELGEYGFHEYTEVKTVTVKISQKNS
HttQ103 aggreg: mutant huntingtin aggregation inhibition; PC12 HttQ103-GFP aggregates, Acumen cytometry, 40 h; Potency, µM (highest dose often 46.1 µM), for inactives: at the top dose activity change, negative = inhibition, most hits filed as inhibitors; 220,000 tested, 1.1% active; active = well fitted curve in the direction sought with a large enough effect; inconclusive = small, poorly fitted or top-dose-only effect, or another doubt; inactive = no such curve, though single readings can be large; an effect the other way counts as inactive or inconclusive; also: % is scaled to controls: 0 for no effect and ±100 for the full control effect; nearly all actives have a fitted effect of over 60% in size
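Ecdysone-promoter PC12 model expressing HTT exon 1 Q103 fused to GFP, induced by tebufenozide at 100 nM final. Compounds titrated; aggregates sized 1–25 µm scored on a 488 nm laser cytometer.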
HPGD inh: inhibitors of human 15-hydroxyprostaglandin dehydrogenase (HPGD) | P15428 | 150,000 tested, 4.3% active | purified HPGD, NADH fluorescence kinetic, PGE2 substrate | Potency, µM, inactives show top-dose activity change, negative = inhibition, most hits filed as inhibitors; also: % is scaled to controls: 0 for no effect and ±100 for the full control effect
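20 nM HPGD preincubated 15 min at room temperature with compound in 50 mM Tris-HCl pH 8, 0.01% Tween 20. Started with 1 mM NAD+ and 30 uM prostaglandin E2; NADH fluorescence (360/450 nm) read 5 times over 30-s intervals, last minus first.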
LMNA splice mod: modulators of lamin A splicing. 200,000 tested, 0.01% active. HeLa LMNA splicing GFP/RFP minigene ratio, 48 h. Potency, µM (series often up to 46.1 µM), for the others: at the top dose ratio change, negative = inhibition, hits mostly inhibitors; active = well fitted inhibition curve with a large enough effect in the signal ratio, with a control signal flat, not every such curve was filed as active; inconclusive = small, poorly fitted or top-dose-only effect, or effect the other way, or a change in a side signal; the % refers to the signal ratio; also: % is scaled to controls: 0 for no effect and ±100 for the full control effect
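S3 HeLa cells stably expressing lamin A-EGFP splicing minigene plus DsRed2, 600 cells/well, 48 h compound exposure at 37C. Laser-scanning cytometry; analysed as GFP (500-530 nm)/RFP (575-640 nm) total intensity ratio; 0.5% DMSO vehicle.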
KDM4E inh: inhibitors of human JMJD2E histone demethylase. B2RXH2. JMJD2E catalytic domain, FDH-coupled NADH fluorescence (FDH is formaldehyde dehydrogenase). AID 2147. 230,000 tested, 1.6% active. Potency, µM (series often up to 57.1 µM), for inactives: top-dose activity change, negative = inhibition, hits mostly inhibitors;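 also: 0% = wells with enzyme and -100% = buffer wells without enzyme; nearly all actives have a fitted effect of over 50% in size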
Target sequence (B2RXH2 1-337 limits assumed): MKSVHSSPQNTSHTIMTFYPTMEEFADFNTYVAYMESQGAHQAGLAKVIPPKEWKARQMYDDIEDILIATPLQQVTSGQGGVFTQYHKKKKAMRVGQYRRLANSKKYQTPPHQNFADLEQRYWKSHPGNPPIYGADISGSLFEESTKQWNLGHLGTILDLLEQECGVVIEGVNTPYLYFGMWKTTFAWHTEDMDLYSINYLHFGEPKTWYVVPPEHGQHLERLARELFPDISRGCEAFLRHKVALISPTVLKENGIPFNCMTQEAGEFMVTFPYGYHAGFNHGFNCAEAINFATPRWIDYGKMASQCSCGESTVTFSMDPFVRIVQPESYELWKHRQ
* = called active by the depositor; ? = inconclusive; . = not tested or not shown; [ ] = remark or other dose. Unless noted, calls follow the shape of the dose curve; as a rule, active = well fitted inhibition curve with a large enough effect (not every such curve was filed as active); inconclusive = small, poorly fitted or top-dose-only effect, or another doubt; inactive = no such curve, though single readings can be large or run the other way. Potency is read from the fitted curve at half-maximal effect.

SMILES	HTT cytoprotect	ALDH1A1 inh	HttQ103 aggreg	HPGD inh	LMNA splice mod	KDM4E inh
CC(C)Oc1ccc(C(CC(=O)NCc2ccco2)c2ccccc2)cc1 (stereo unspecified)	-26.2%	?	-38.0%	11.2µM*	-3.7%	2.2%
Cc1cccc(NC(=O)c2ccc([N+](=O)[O-])s2)c1C	1.3%[10 µM]	0.891µM*	0.5%	-11.2%	?	0.8%
CC1(C)S[C@@H]2[C@H](NC(=O)[C@@H](N)c3ccccc3)C(=O)N2[C@H]1C(=O)O[C@H]1OC(=O)c2ccccc21	-38.7%[17.1 µM]	2.82µM*	0.8%[20.6 µM]	?	?	?
Cc1ccc(S(=O)(=O)NCCCN2CCOCC2)cc1C	-5.9%[10 µM]	-9.6%	8.8%	-7.4%	-8.4%	-5.7%
COc1ccc(C)cc1Nc1cc(C)nc2ncnn12	-13.7%	0.7%	9.4%	5.01µM*	7.3%	11.9%
N#CC1=C(Nc2ccccc2)SC=C(c2ccccc2)N=C1N1CCOCC1	-75.4%	25.1µM*	7.5%	-18.0%	7.4%	-11.3%
COc1cc(C)ccc1OCCSc1nnc(-c2ccc(C)cc2)o1	.	.	.	.	15.2%[46 µM]	.
Cc1c(Cl)cccc1NC(=O)C(=O)NNC(=O)c1ccccc1F	.	8.1%	-12.3%	.	.	3.5%
c1ccc(C(c2ccccc2)N2CCCC3(CCNCC3)C2)cc1	-47.6%	1.8%	.	-2.0%	.	.
O=c1c2ccccc2nc(/C=C/c2ccccc2)n1CCc1ccccc1	21.4%[10 µM]	-4.3%	1.6%	-12.2%	?	-20.7%
CCCN1CN(Cc2ccccc2)CC2=C1CC(C)(C)CC2=O	-14.6%	7.94µM*	-2.9%	-18.8%	7.1%	?
C=CCSc1nc2c(c(=O)[nH]c(=O)n2C)n1C/C=C(/C)Cl	-52.9%	?	-15.7%	-24.8%	5.1%	0.0%
COc1ccc(N2CSC3=C(C#N)C(c4cc(OC)c(OC)cc4OC)CC(=O)N3C2)c(OC)c1 (stereo unspecified)	-0.5%	8.91µM*	2.9%	10µM*	6.5%	-13.8%
CCOC(=O)c1c(NC(=O)CSc2c[nH]c3ccccc23)sc2c1CCC2	.	?	-4.4%	-13.0%	?	-7.7%
O=[N+]([O-])c1ccc(Oc2cccc3cccnc23)c([N+](=O)[O-])c1	.	?	22.4µM*	-4.7%	?	4.0%
CCn1c(SCC(=O)N/N=C/C(C)=C\c2ccco2)nnc1-c1ccccc1	13.4%[10 µM]	?	5.4%	-16.3%	-1.6%	1.6%
C[C@@H]1[C@H](C)CC[C@@]2(C(=O)O[C@H]3O[C@@H](CO[C@H]4O[C@@H](CO)[C@@H](O[C@H]5O[C@@H](C)[C@@H](O)[C@@H](O)[C@@H]5O)[C@@H](O)[C@@H]4O)[C@@H](O)[C@@H](O)[C@@H]3O)CC[C@]3(C)C(=CC[C@H]4[C@@]5(C)C[C@@H](O)[C@@H](O)[C@](C)(CO)[C@@H]5CC[C@@]43C)[C@@H]12	-7.7%[40.3 µM]	5.8%[20.9 µM]	.	-2.7%	?	1.0%[25.5 µM]
COc1ccc(NC(=O)N2CCCC3(CCN(S(=O)(=O)c4ccccc4)CC3)C2)cc1	-1.1%	14.1µM*	.	-7.4%	.	.
N#C/C(=N\Nc1cccc(C(F)(F)F)c1)C(=O)c1ccsc1	-48.9%[10 µM]	-6.7%	-40.0%[9.22 µM]	.	.	-5.9%
O=C(N/N=C/c1c[nH]c2ccccc12)c1cccc([N+](=O)[O-])c1	8.7%[10 µM]	-5.7%	-2.0%	-27.2%	?	1.2%
Cn1nccc1NS(=O)(=O)c1ccc(C(C)(C)C)cc1	7.0%[10 µM]	.	-8.9%[9.22 µM]	.	.	-7.1%
O=C(NCc1ccc2c(c1)OCO2)C1CCN(S(=O)(=O)c2cccs2)CC1	-19.4%	0.316µM*	-10.4%	-11.3%	-1.6%	-4.3%
CCN(C(=O)c1c(C)oc2ncn(CC(C)C)c(=O)c12)c1cccc(Cl)c1	.	.	.	.	-14.0%[46 µM]	.
Cc1c(NS(=O)(=O)c2ccccc2)cc(Cl)c(O)c1C	18.8%[10 µM]	22.4µM*	-5.8%	31.6µM*	21.7%	-2.7%
CC(=O)Oc1ccc2c(c1)CCC1C2CC[C@@]2(C)C1CC(OC(C)=O)C2OC(C)=O (stereo partly specified)	.	2.0%	.	-13.0%	-3.3%	-5.3%
SMILES	HTT cytoprotect	ALDH1A1 inh	HttQ103 aggreg	HPGD inh	LMNA splice mod	KDM4E inh
C/C(=N/NC(=O)CNC(=O)c1ccccn1)c1ccccc1	-4.5%[10 µM]	14.1µM*	5.3%	?	-1.9%	-0.4%
C/C=N/NC(=O)c1cc(Br)ccc1O	18.1%[10 µM]	12.4%	8.3%	-16.6%	-21.5%	-13.7%
COC(=O)c1ccccc1NC(=O)C1COc2ccccc2O1 (stereo unspecified)	2.8%	?	?	?	6.8%	?
COC(=O)c1ccc2c(=O)n(-c3ccccc3F)c(=S)[nH]c2c1	21.9%	15.8µM*	-13.0%	.	.	?
CCOC(=O)c1cc(CC)sc1NC(=O)CSc1nc2ccccc2c(=O)n1Cc1ccco1	.	3.5%	16.1%	-8.7%	?	?
Cc1nnc(SCc2ccccc2F)n1NCc1cccs1	-3.4%	-8.7%	19.1%	31.6µM*	-4.6%	8.0%
COCc1nnc(NC(=O)CSCc2ccccc2)s1	-19.3%	17.8µM*	8.1%	?	1.9%	4.0%
Fc1ccc(Br)cc1C1C=C(c2ccc(Br)s2)Nc2ncnn21 (stereo unspecified)	-29.7%[10 µM]	?	?	-29.7%	?	28.2µM*
CCc1nnc(NC(=O)Cc2ccc(Br)cc2)s1	16.6%	?	4.4%	.	.	-6.4%
Cn1c(=O)c2ncn(CC(=O)Nc3cccc(-c4nc5ccccc5s4)c3)c2n(C)c1=O	-12.4%	?	0.1%	?	?	?
O=C(c1ccccc1)c1c[nH]c(C(=O)C(Cl)(Cl)Cl)c1	-23.4%	3.55µM*	20.7%	.	6.0%[46 µM]	-24.1%
Cc1cc(C)nc(SCC(=O)Nc2nonc2N)n1	-57.1%	?	-10.0%[9.22 µM]	.	.	-8.0%
CCOC(=O)c1c(NC(=O)CSc2nnc(CNc3ccc(Cl)cc3)o2)sc(C)c1C	24.2%[10 µM]	11.2µM*	-13.4%	-4.1%	-11.0%	2.9%
FC(F)(F)c1cccc(Cc2noc(CN3CCC(c4ccncc4)CC3)n2)c1	-47.0%	-4.2%	?	.	.	-7.5%
COc1cc(OC)cc(C(=O)Nc2nnc3n2CCS3)c1	.	.	.	.	-6.2%[46 µM]	.
O=S(=O)(NCc1nc2cccnc2n1Cc1ccccc1)c1ccc2c(c1)CCCC2	.	.	.	.	-7.2%[46 µM]	.
O=C(Cc1ccc(Cl)cc1)N1CCN(C(=O)c2ccco2)CC1	-16.4%	-5.6%	3.6%	0.1%	1.7%	2.1%
COc1cccc(C(c2sc3nc(C)nn3c2O)N2CCc3ccccc3C2)c1 (stereo unspecified)	5.2%[10 µM]	?	-6.5%	11.2µM*	-8.4%	7.0%
O=C(c1ccccc1)c1c[nH]c(C(=O)NCCCn2ccnc2)c1	-12.3%	-2.0%	-23.5%	-9.2%	-12.5%	5.0%
COc1ccc(Cl)cc1C(=O)NCc1nnnn1-c1ccccc1	.	.	.	.	-3.6%[46 µM]	.
CC(=O)c1sc(NC(=O)C=C(C)C)nc1C	-16.6%[10 µM]	?	-4.7%	-20.6%	7.4%	-9.0%
